A selection: hits, their analogues and other compounds. The true share with any hit is near 7%.
DRD3 antagonist: antagonists of human D3 dopamine receptor. P35462. D3R cells, DiscoveRx beta-arrestin luminescence, antagonist mode; stronger effect = lower value. max response, negative = inhibition, %. actives 2.5% (n = 360,000). AID 652054; in the data active means max response below about -50%; inconclusive means no clear call, values can overlap the other calls; further: on the % scale 0 is the no-effect control and ±100 the full control effect
Target sequence (P35462 whole entry, looked up): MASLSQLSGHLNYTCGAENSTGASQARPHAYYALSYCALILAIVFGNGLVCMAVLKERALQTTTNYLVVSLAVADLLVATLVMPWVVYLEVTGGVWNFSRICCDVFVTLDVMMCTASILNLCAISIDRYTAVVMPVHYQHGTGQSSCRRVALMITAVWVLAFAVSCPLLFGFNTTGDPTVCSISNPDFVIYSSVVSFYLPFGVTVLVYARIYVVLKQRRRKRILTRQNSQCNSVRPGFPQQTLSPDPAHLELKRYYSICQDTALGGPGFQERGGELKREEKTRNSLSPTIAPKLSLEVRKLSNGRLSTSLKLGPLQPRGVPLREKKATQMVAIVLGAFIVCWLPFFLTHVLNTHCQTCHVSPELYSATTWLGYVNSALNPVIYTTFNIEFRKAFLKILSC
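Cells expressing the human receptor were seeded at 1500 cells/well, incubated overnight at 37 degrees C in 5% CO2, then exposed to library compounds with dopamine controls for 90 minutes at 37 degrees C before luminescent detection.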
ATXN viability: viability counter-screen for ATXN expression inhibitors; actives 0.49% (n = 400,000); Potency, µM (top dose mostly 56.7 µM), usual class: cytotoxic; S2 cells (HEK-293 line with an ATXN2-luciferase reporter) viability, CellTiter-Fluor protease fluorescence, 24 h; further: potency means the concentration at half of the fitted maximal effect; nearly all actives have a fitted effect of over 40% in size
IL1B secr inh: inflammasome signaling inhibition, IL-1 beta readout. THP-1 LPS/ATP IL-1B secretion, AlphaLISA, 16 h; stronger effect = lower value. activity change, % at 57.5 µM. actives 4.7% (n = 360,000); in the data active means activity change below about -50%; inconclusive means mostly about -30% to -49%; further: on the % scale 0 is the no-effect control and ±100 the full control effect
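Secreted IL-1B measured by AlphaLISA bead assay after 16 h compound exposure of THP-1 cells; compounds (final up to 57.5 uM) added 1 h before LPS (250 ng/mL) and ATP (1.25 mM) stimulation; lower signal means less secretion.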
a7 integrin act: activators of alpha7 integrin expression for muscular dystrophy. alpha7betagal myoblasts, beta-gal FDG fluorescence, 48 h. Potency, µM (series often up to 38.3 µM), for the others: top-dose activation, most hits filed as activators. actives 0.064% (n = 350,000). AID 624291;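 further: potency means the concentration at half of the fitted maximal effect; 100% = response of the positive control SU9516; nearly all actives have a fitted effect of over 60% in size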
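alpha7betagal+/- myoblasts (passage 13, 250/well) treated 48 h at 37C with compounds at 1:260 dilution of DMSO stock. Lysed, then beta-galactosidase activity read as FDG fluorescence (ex 480/em 540) after 30 min, with pre-read for autofluorescence.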
DRD3 agonist: activates the human D3 dopamine receptor | actives 0.58% (n = 410,000) | AID 652048 | D3R DiscoveRx beta-arrestin cells, luminescence, 90 min | P35462 | max activation, %; in the data active means max activation above about 30%; further: 0% is about no effect
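Agonist mode: compounds and dopamine controls were applied to plated cells for 90 min at 37 degrees C after an overnight attachment at 1500 cells/well. Luminescent read-out followed 30 - 60 minutes at room temperature with DiscoveRx detection reagent.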
ATXN2 expr inh: inhibitors of ATXN2 expression; AID 1745845; HEK-293 ATXN2-luciferase reporter, luminescence, 24 h; Potency, µM (doses to about 57 µM), inactives show top-dose activity change, negative = inhibition, actives largely listed as inhibitors; actives 0.72% (n = 360,000); further: potency means the concentration at half of the fitted maximal effect; on the % scale 0 is the no-effect control and ±100 the full control effect; nearly all actives have a fitted effect of over 55% in size
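qHTS (up to 57 uM final) was run with 24 h compound exposure of reporter cells at 37 °C. Each well was multiplexed: SteadyGlo luminescence measured ATXN2-luciferase expression after a fluorogenic Gly-Phe-AFC viability readout (25 uM final).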
An asterisk follows results filed as active; i = inactive; ? = inconclusive; / = no result given; ! = not active in a repeat; [ ] = remark or other dose. Unless noted, the call rests on the fitted dose curve; in most records, active means well fitted curve in the direction sought with a large enough effect; inconclusive means small, poorly fitted or top-dose-only effect, or another doubt; inactive means no such curve, though single readings can be large; an effect the other way counts as inactive or inconclusive.

SMILES | DRD3 antagonist | ATXN viability | IL1B secr inh | a7 integrin act | DRD3 agonist | ATXN2 expr inh
COc1cc2cc(CN(CCCN3CCOCC3)Cc3nnnn3Cc3ccccc3)c(=O)[nH]c2cc1OC | -4 | i | -1 | 10% | -10 | /
CCOc1ccccc1OCCNC1CCCC1 | -106* | i | 21 | 6% | -7 | /
Cc1ccc(S(=O)(=O)N2CCOCC2)cc1C(=O)OCC(=O)c1ccc[nH]1 | -4 | i | 4 | -49% | 5 | -3%
COc1ccc(NC(=O)c2nc(S(=O)(=O)Cc3ccc(C)cc3)ncc2Cl)cc1 | / | / | / | / | -25 | /
CN(C)c1ccc(/C=N\NC(=O)c2csnn2)cc1 | -8 | i | 11 | 20% | 0 | -9%
Clc1ccc(-c2nnc3sc(-c4ccc(Br)o4)nn23)c(Cl)c1 | 0 | i | 5 | 23% | 2 | 2%
COc1ccc(CNC(=O)c2nc(SCc3ccc(C)cc3)ncc2Cl)cc1 | / | / | / | / | -20 | /
CCOc1ccc(-c2cnc(NCc3cccc4ccccc34)n2CCOC)cc1 | -9 | ? | -95* | -52% | -18 | ?
Cc1oc2cc3oc(=O)c(CCC(=O)NCCCn4ccnc4)c(C)c3cc2c1C | -29 | i | -52* | -3% | -8 | -15%
FC(F)(F)c1cnc(NNC(=S)Nc2ccccc2)c(Cl)c1 | -92* | / | ? | 9% | -17 | /
Cc1ccc(C2C3=C(CC(C)(C)CC3=O)N=C3c4ccccc4C(=O)C32)cc1 (stereo not given) | ? | ? | -53* | 15% | -11 | ?
CCCCNC(=O)C1(C)CCC(=O)N1CCOc1ccccc1 (stereo not given) | -19 | i | 25 | / | -12 | 7%
COc1ccc(Cl)cc1NC(=O)C/C(C)=N/NC(=O)c1ccc(O)cc1 | -16 | i | 34 | 4% | -9 | -4%
CCn1nc(C(=O)OCC(=O)Nc2nc(-c3ccc(OC)cc3)cs2)c2ccccc2c1=O | 90 | i | -6 | -12% | 35* | 23%
COc1ccc(S(N)(=O)=O)cc1N(C)S(=O)(=O)c1ccccc1 | 10 | i | 19 | -4% | 1 | 11%
Cc1c(Cl)cccc1NC(=S)NC1CCN(Cc2ccccc2)CC1 | -72* | i | -73* | -36% | -13 | -16%
CC12C=CC(=O)C=C1C(F)CC1C3CCC(O)(C(=O)CO)C3(C)CC(O)C12F (stereo not given) | 1 | i | -24 | 29% | 8 | -26%
CC1=C(c2ccc(C(C)C)cc2)S(=O)(=O)N=C1N1CCN(c2ccc(F)cc2)CC1 | / | / | / | / | -11 | /
Cc1cc(OCC(=O)NC2CCN(Cc3ccccc3)CC2)c2c(C)c(C)c(=O)oc2c1 | -82* | i | 16 | -21% | -17 | 1%
O=C(NCC(c1cccs1)N1CCOCC1)c1ccc(Br)o1 (stereo not given) | -9 | i | 28 | 0% | -2 | -9%
Cc1ccc(S(=O)(=O)CC(O)COc2ccc(F)cc2Cl)cc1 (stereo not given) | -64* | i | -8 | -1% | -9 | 1%
NC(=O)c1c(NC(=O)c2nc(SCc3ccccc3F)ncc2Cl)sc2c1CCCC2 | / | i | / | / | 3 | 6%
COc1ccc(NC(=O)c2cnc3sccn3c2=O)cc1 | -52* | i | 6 | 1% | 5 | 16%
C/C(=N\NC(=O)Cc1c(C)[nH][nH]c1=O)c1ccc(Cl)c(Cl)c1 | 14 | i | -10 | -12% | 2 | 3%
CC(=O)Nc1ccc(Sc2ccc([N+](=O)[O-])o2)cc1 | -74* | ? | -97* | -59% | -26 | ?
SMILES | DRD3 antagonist | ATXN viability | IL1B secr inh | a7 integrin act | DRD3 agonist | ATXN2 expr inh
CCOC(=O)c1nnn(-c2nonc2N)c1-c1ccc(OC)cc1 | -54* | i | -5 | 13% | 3 | -2%
C=C1[C@H](CO)[C@@H](O)C[C@@H]1n1cnc2c(=O)[nH]c(N)nc21 | / | / | / | / | -11 | /
CC(C)OC(=O)/C(=C/c1ccc(Br)cc1)NC(=O)c1ccco1 | 0 | i | 0 | -17% | -4 | 4%
CCCCn1cc(C(=O)c2cc(Br)ccc2O)cc(C#N)c1=O | 26 | ? | 9 | 20% | 4 | -17%
COc1ccc(CN2CCN(CCCc3ccccc3)C(CCO)C2)c(OC)c1 (stereo not given) | 2 | i | 0 | -38% | -15 | -6%
CC(=O)NC(c1cccc([N+](=O)[O-])c1)c1ccc2cccnc2c1O (stereo not given) | -26 | ? | 189 | -51% | 27 | 3.2µM*
Cn1c(=O)n(C)c2cc(NC(=O)CCl)ccc21 | -6 | / | -91* | -75% | -2 | -36%
CCOc1ccc(NC(=O)CCc2nnc3ccc(N4CCC(C)CC4)nn23)cc1 | 20 | i | 0 | -6% | -7 | -4%
CCCn1c2ccccc2c2cnn(CC(=O)NCCN(CC)CC)c(=O)c21 | -16 | i | -91* | -2% | -30 | -21%
N/C(=N/OC(=O)c1cccc([N+](=O)[O-])c1)c1cccc([N+](=O)[O-])c1 | -53* | i | -11 | 16% | -5 | 5%
CC1(C)COC(c2cccc([N+](=O)[O-])c2)OC1 | -16 | i | -8 | 17% | -1 | 0%
O=C(CCN1CCc2ccccc2C1)c1ccc2c(c1)OCCO2 | -88* | i | 0 | -66% | -8 | -5%
CCCC(=O)Nc1ccc2c(c1)nc(CN1CCCCC1)n2C | -12 | i | 42 | -10% | 7 | 2%
CCC(C)Sc1ccc(-c2nc3cc(C)ccn3c2NC2CCCCC2)cc1 (stereo not given) | ? | ? | -66*! | -38% | 2 | -28%
C/C(=N/NC(=O)CN(c1ccccc1)S(=O)(=O)c1ccccc1)c1ccccc1O | -52* | ? | 49 | -50% | -21 | /
O=[N+]([O-])c1cccc(/C=N/n2cnnc2)c1O | -55* | ? | 22 | 25% | -2 | 8%
O=[N+]([O-])c1ccccc1S(=O)c1ccccc1[N+](=O)[O-] | 14 | i | 219 | / | 2 | ?
CC(=O)N(c1ccc(Cl)cc1)c1c[nH]c2ccccc12 | -67* | i | 0 | ? | -25 | ?
Nc1ncnc(Sc2ccc(Cl)cc2)c1[N+](=O)[O-] | 1 | i | ? | -45% | 1 | 1%

High-throughput results: PubChem BioAssay, National Center for Advancing Translational Sciences (NCATS)
